Several values for one entry are separate records, joined by “and”; a condition that tells them apart may be missing. Identical values can stand only once. Some structures have more than one record in an assay (separate samples or runs), and their calls can disagree. Activity calls are given as the source filed them. The calls were made as follows: active = hit-call score of the fitted dose curve at least 0.9, where 1 is the maximum; inactive = score below 0.9.
Test: ATG_PXRE_CIS: Attagene CIS-FACTORIAL HepG2 Assay for human Pregnane X Receptor Element (PXRE) (AID 2282957)
Settings: HepG2 Attagene CIS-FACTORIAL PXRE reporter, mRNA; actives raise or lower the signal
Method in brief: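 Using HepG2 transfected with multiple reporter transcription units, endogenous factor-driven transcription was scored as reporter mRNA after 24 h exposure.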

SMILES	outcome	AC50
c1ccc2c(c1)CCC2	inactive	–
CC(C)(C)c1ccc(O)c(O)c1	–	2.45 µM (active) [middle of 5 runs]
CN(Cc1cnc2nc(N)nc(N)c2n1)c1ccc(C(=O)N[C@@H](CCC(=O)O)C(=O)O)cc1	–	58.9 µM (active)
CCCCCCCCCCCC(=O)NCCCN(C)C	–	5.26 µM (active)
O=C1c2ccc(O)c(O)c2C(=O)c2c(O)ccc(O)c21	–	13.5 µM (active)
Cc1ccc(C(=O)c2ccccc2)cc1	–	30.4 µM (active)
Nc1ccc(O)c(C(=O)O)c1	inactive	–
CCCCc1oc2ccccc2c1C(=O)c1cc(I)c(OCCN(CC)CC)c(I)c1	–	1.44 µM (active)
O=C(O)C(F)(F)OC(F)(F)C(F)(F)OC(F)(F)C(F)(F)OC(F)(F)C(F)(F)C(F)(F)C(F)(F)F	–	11.1 µM (active) and 4.38 µM (active)
CC[N+](CC)(CC)Cc1ccccc1	inactive	–
O=C1Cc2ccccc2N1c1c(Cl)cccc1Cl	–	0.484 µM (active)
CN(C)c1ccc(C(=C2C=CC(=[N+](C)C)C=C2)c2ccccc2)cc1	inactive	–
CCCCC(CC)C(=O)OCCOCCOCCOCCOC(=O)C(CC)CCCC (stereo not drawn)	–	27.5 µM (active)
c1cnc2c(c1)ccc1cccnc12	inactive	–
CN(C)CCOC(c1ccccc1)c1ccccc1	–	151 µM (active)
C[C@]12CC[C@@H]3c4ccc(O)cc4CC[C@H]3[C@@H]1CC[C@@H]2OC(=O)CCC1CCCC1	–	3.89 µM (active)
Cc1cc(=O)oc2cc(O)ccc12	–	8.35 µM (active) and 25.5 µM (active)
FC(OC(F)(F)C(F)(F)C(F)(F)F)C(F)(F)F (stereo not drawn)	inactive	–

SMILES	outcome	AC50
COCN(COC)c1nc(N(COC)COC)nc(N(COC)COC)n1	–	45.3 µM (active)
CC=O	inactive	–
CCCCCCCCCCCCCCC	inactive	–
Cc1ccccc1C(OCCN(C)C)c1ccccc1 (stereo not drawn)	inactive	27 µM (active)
CC(=O)Nc1ccc(O)cc1	inactive	–
CC(C)CCOCCC(C)C	inactive	–
CCc1ccccc1O	–	10.8 µM (active)
O=P(O)(O)CCC(F)(F)C(F)(F)C(F)(F)C(F)(F)C(F)(F)C(F)(F)F	inactive	–
Nc1ccn([C@@H]2O[C@H](CO)[C@@H](O)C2O)c(=O)n1 (stereo partly drawn)	inactive	–
CC1=NN(c2ccccc2)C(=O)C1	–	66.2 µM (active) and 60 µM (active)
O=S(=O)(c1ccc(OCc2ccccc2)cc1)c1ccccc1O	–	7.94 µM (active)
CC(C)C=O	–	61.9 µM (active) and 34.9 µM (active)
Cc1ccc(S(=O)(=O)O)cc1	inactive	26.3 µM (active)
Cc1cc(Cc2cc(C)cc(C(C)(C)C)c2O)c(O)c(C(C)(C)C)c1	–	0.0497 µM (active)
Cc1ccc(N=Nc2c(O)ccc3ccccc23)c(C)c1	–	2.81 µM (active)
O=C1OC(=O)c2cc(-c3ccc4c(c3)C(=O)OC4=O)ccc21	inactive	–
O=C1c2ccccc2C(=O)c2c(O)c(O)cc(O)c21	–	26.6 µM (active)
CCC(=O)O	inactive	–

Source: PubChem BioAssay (EPA / NIEHS)
